The record followed here is the supplement of paper PMC10105736.

Test in all cases: MAPPIT interaction score (arbitrary units); higher = stronger binary interaction signal, active = hit call of the paper
One assay addresses Arts. The note with it: MAPPIT configuration: N-N; pair source set: Finley_Y2H. The protocol: (§1)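 MAPPIT in HEK293T cells: Drosophila bait and prey ORFs (from the FlyBi ORF collection) were co-transfected in quadruplicate, with two wells stimulated by erythropoietin. Interaction-dependent JAK-STAT activation was read out with a STAT-responsive firefly luciferase reporter. Positive calls use the 99th percentile of random reference set (RRS) scores within each batch […]. Batches Dvs01 and Dvs02 used the N-N configuration and Dvs04 the N-C configuration. Pairs come from FlyBi screens, CuraGen, DPiM, Finley Y2H, Lit-BM-16, Lit-BS-16 and RRS.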

For the next assay, the target named is Pu. The note with it: MAPPIT configuration: N-N; pair source set: screen_1. The procedure:
as §1

The next assay has as its target Vinc. The following applies: pair source set: Lit-BM-16. The procedure: as §1
In another assay the target is ArfGAP3. The following applies: MAPPIT configuration: N-N; pair source set: Curagen_high_conf. The procedure: as §1
The next assay addresses Arc2. The following applies: MAPPIT configuration: N-N; pair source set: screen_1. The procedure: as §1
In another assay the target is Ald1. The following applies: pair source set: Lit-BM-16. The procedure:
as §1

In a further assay the target is Atg16. The following applies: MAPPIT configuration: N-C; pair source set: Lit-BM-16. The procedure: as §1
For a further assay, the target named is BEAF-32. The note with it: MAPPIT configuration: N-N; pair source set: screen_1. The procedure:
as §1

The next assay addresses Arv1. The note with it: MAPPIT configuration: N-C; pair source set: RRS. The protocol:
as §1

The target of a further assay is Act57B. The following applies: MAPPIT configuration: N-N; pair source set: screen_1. The procedure:
as §1

Unmarked numbers belong to inactive results.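 The calls were made as follows: active = MAPPIT score above the 99th percentile of random reference set scores in the same batch; inactive = at or below it.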
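Also: HEK293T cells with Epo stimulation, STAT-responsive firefly luciferase reporter, fold induction versus unstimulated cells divided by the larger fold induction of two negative controls lacking either bait or prey.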

B1: CAP (protein)
chain: MEPGTIPSPVSAPVAAPVTPSAVAAPVQVVSPAAVAPAPAAPIAVTPVAPPPTLASVQPATVTIPAPAPIAAASVAPVASVAPPVVAAPTPPAASPVSTPPVAVAQIPVAVSAPVAPPVAATPTPVAPIPVAAPVIATPPVAASAPTPAAVTPVVSPVIATPPVVPANTTVPVAAPVAAVPAAVPVVAPVLAPAVAPAVAPVVAETPAPPPVAEIPVATIPECVAPLIPEVSVVATKPLAAAEPVVVAPPATETPVVAPAAASPHVSVAPAVETAVVAPVSASTEPPVAAATLTTAPETPALAPVVAESQVAANTVVATPPTPAPEPETIAPPVVAETPEVASVAVAETTPPVVPPVAAESIPAPVVATTPVPATLAVTDPDVTASAVPELPPVIAPSPVPSAVAETPVDLAPPVLPPVAAEPVPAVVAEETPETPAPASAPVTIAALDIPEVAPVIAAPSDAPAEAPSAAAPIVSTPPTTASVPETTAPPAAVPTEPIDVSVLSEAAIETPVAPPVEVTTEVAVADVAPPEAAADLIIEPVEPPAPIPDLLEQTTSVPAVEAAESTSSPIPETSLPPPNEAVASPEVAVAPITAPEPIPEPEPSLATPTEPIPVEAPVVIQEAVDAVEVPVTETSTSIPETTVEYPVAEKVLDPAITEAPVTTQEPDVANINDGAPATEITTPAVEIVTAAAEVSDTAIPLIDPPVPQEIAVAEIPETETKPAEVIVEQSTIPIEAPVPEVSKYAEPVISEAPAAEVPITAGDNPDNTSVGISEVVPTIAEKAVEEVPTSEIPEQSSSPSDSVPVAKITPLLRDLQTTDVSLLAIAATLDAIGEKLKDQKARNQQVMDRLCEIEKILGPPKSN
With B1, the MAPPIT interaction score in the assay with Arts was 0.381; with Pu it was -0.205; with Vinc (MAPPIT configuration: N-C), 2.37; with Vinc (MAPPIT configuration: N-N) it was 2.53.

B2: CG16894 (protein)
chain: MWYSTVRNPSIALIKQGYHILAEYNLVKEELKNIYAIPSYACGLHWFGVIFVHSGIYAGSVFRFSILLPENFPADISLPTVVFSTEVLHPHICPQNKTLDLAHFLNEWRKDEHHIWHVLRYIQAIFADPEGSICTGQSSSGDLVIMDEVRNMNALNMLAKSRPEYIKRVQEQAILSRNLIYDRPPTEDPHYIIVEPYCAERHLKFMDQLKSPCWKEATSMDCSQPSEYLGHIDSSRQLDEEEANQVEKLHRGRIPEHQREESEVSL
As to B2, the MAPPIT interaction score in the assay with ArfGAP3 was 0.483.

B3: Arc2 (protein)
chain: MTQMSDEQFRIFIETIKSLGPIKEEPPSKGSFSNCTVRFSGQRDHDAVDEFINAVETYKEVEGISDKDALKGLPLLFKSIAVVWWKGVRRDAKTWSDALQLLRDHFSPTKPSYQIYMEIFETKQSYDEVIDSFICKQRALLAKLPEGRHDEETELDFIYGLMQPKYRESIPRHEVKTFRELLDRGRTVERTRH
As for B3, the MAPPIT interaction score with Arc2 was 6.05 (active).

B4: Ald1 (protein)
chain: MTTYFNYPSKELQDELREIAQKIVAPGKGILAADESGPTMGKRLQDIGVENTEDNRRAYRQLLFSTDPKLAENISGVILFHETLYQKADDGTPFAEILKKKGIILGIKVDKGVVPLFGSEDEVTTQGLDDLAARCAQYKKDGCDFAKWRCVLKIGKNTPSYQSILENANVLARYASICQSQRIVPIVEPEVLPDGDHDLDRAQKVTETVLAAVYKALSDHHVYLEGTLLKPNMVTAGQSAKKNTPEEIALATVQALRRTVPAAVTGVTFLSGGQSEEEATVNLSAINNVPLIRPWALTFSYGRALQASVLRAWAGKKENIAAGQNELLKRAKANGDAAQGKYVAGSAGAGSGSLFVANHAY
B4: the MAPPIT interaction score with Ald1 (MAPPIT configuration: N-C) is 1.2; with Ald1 (MAPPIT configuration: N-N), 4.7 (active).

B5: Atg5 (protein)
chain: MAHDREVLRMIWEGQIGICFQADRDEIVGIKPEPFYLMISRLSYLPLVTDKVRKYFSRYISAEHQDGAVWFDFNGTPLRLHYPIGVLYDLLHPEEDSTPWCLTIHFSKFPEDMLVKLNSKELLESHYMSCLKEADVLKHRGLVISAMQKKDHNQLWLGLVNEKFDQFWAVNRRLMEPYGDLESFKNIPLRIYTDDDFTYTQKLISPISVGGQKKSLADLMAELSTPVRRAVGCRTHGIDLHEETQLQWMSEHLSYPDNFLHLSVDYKDV
As to B5, the MAPPIT interaction score with Atg16 is 2.6.

B6: Sry-delta (protein)
chain: MDTCFFCGAVDLSDTGSSSSMRYETLSAKVPSSQKTVSLVLTHLANCIQTQLDLKPGARLCPRCFQELSDYDTIMVNLMTTQKRLTTQLKGALKSEFEVPESGEDILVEEVEIPQSDVETDADAEADALFVELVKDQEESDTEIKREFVDEEEEEDDDDDDEFICEDVDVGDSEALYGKSSDGEDRPTKKRVKQECTTCGKVYNSWYQLQKHISEEHSKQPNHICPICGVIRRDEEYLELHMNLHEGKTEKQCRYCPKSFSRPVNTLRHMRMHWDKKKYQCEKCGLRFSQDNLLYNHRLRHEAEENPIICSICNVSFKSRKTFNHHTLIHKENRPRHYCSVCPKSFTERYTLKMHMKTHEGDVVYGVREEAPADEQQVVEELHVDVDESEAAVTVIMSDNDENSGFCLICNTNFENKKELEHHLQFDHDVVLK
Regarding B6, in the assay with BEAF-32, the MAPPIT interaction score was 4.3 (active).

B7: Drak (protein)
chain: MFTEKGIFPIGDGLLDVDADRLKGLLVSCPDINEIYEVEQTPFARGKFAAVRRAIHKNTGSHFAAKFLKRRRRAQSSDKEIKHEIAVLMLCEGEDNIVNLNAVHETRSDTALLLELATGGELQTILDNEECLTEAQARHCMREVLKALKFLHDRSIAHLDLKPQNILLAGERIEDGLKLCDFGISRVVCEGINVREMAGTPDYVAPEVLQYEPLSLLTDIWSVGVLTYVLLSGFSPFGGDTKQETFLNISQCALTFPDNLFGGVSPVAIDFIRRALRIKPNDRMNATGCLDHIWLKDDCSLDRQIYLQPQSDAEEEEEEDVDDDVEDEEEEEQVEEEEEETQNVEEPTTEAPQQQQQPVQQHQLAKSGQIHSKPTHNGHHRANSGGSISKIPIATSKLQSTPSSETTTAIHTLTSNSNGHVHKPTQIVTPTRRASDSDKENTYTATFVKKPVATIQLGSSNGIEDATVVATLTLFPDAPTTPKVIRKTPTGESNGSATSVKALVKKFQLEDSSGSAVARRSGGAVTSSSGLHSPTTTSVRLNSIRRASEPLTTVYKKQTSQNGCSSTSNPSSSPGSSPTTSGSTATLLIHSQRLGNSTAPASHCVAVPATATATSSASSSNSSSGKSTSAAHHLHHHHMHHHHHHHHHHVVIAAKNAAAVAATNNLSLDQGIIC
With B7, the MAPPIT interaction score in the assay with Arv1 was 2.34.

B8: CG12206 (protein)
chain: MAAITSNVSRLEPMRGISIIIESPEVATATPPPATTTATAEAEAATKQVAPTAKSNSNTEMSLKSQAAGMLLAFGDTAATAKDNLETSYDTAAKSTAAPETNKIYPQLLLRIGGEIAGATASAEAAASAATAAAATATSPTIISCNGEIAASQAAATAADTAATLQHNNTVKIQIESQGQQRTLGKQISVVKLNEGVEEMQQHMCYLVDTSGQYSPCETLDSGTGSDLENHPQQQQQPQQVRSPQLELHLQTTRLMVNEEADHKHSPLETPSPVPKRAYSLTDDSEECDESSNSSLSCDSLHSGGLLPTTLLRDIRFRERASGPLVTKINGRPLQFETDGYYTFHVREHENFRSFGSNSSTEYEAQHFTDEQPGEDFVGFRDIRTAGKLAGNSTIKSAKGTVRGVKNRVRNGVATFLQLQQPNVKNYMEKDVGKVVLYTTSMGIIRDTYAKCANVKKILRTLLIKFEERDIFMSVEYQQEMRERMQDETIRVPQLFVEGQLIGDANIVERLNESGELRQLLRPYKSIATAYTCQTCGGYRMLPCPACNGSKKSMHRNHFTAEFVALKCMNCDEVGLIKCPNC
In the case of B8, the MAPPIT interaction score in the assay with Act57B is 1.77.
